Compound activity as filed in PubChem BioAssay.
mcGAS RapidFire = mouse cGAS inhibition by mass spec; Q8C6L5; recombinant mouse cGAS, cGAMP by RapidFire MS; inhibition, % at 12.5 µM; 130,000 compounds, 0.18% hits; AID 1259397;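 active means inhibition of cGAS enzyme activity at or above 60%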;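 further: enzyme stimulated by 45 bp dsDNA with ATP and GTP substrates; cGAMP share of summed cGAMP plus half ATP and half GTP signals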
Target sequence (Q8C6L5 whole entry, looked up): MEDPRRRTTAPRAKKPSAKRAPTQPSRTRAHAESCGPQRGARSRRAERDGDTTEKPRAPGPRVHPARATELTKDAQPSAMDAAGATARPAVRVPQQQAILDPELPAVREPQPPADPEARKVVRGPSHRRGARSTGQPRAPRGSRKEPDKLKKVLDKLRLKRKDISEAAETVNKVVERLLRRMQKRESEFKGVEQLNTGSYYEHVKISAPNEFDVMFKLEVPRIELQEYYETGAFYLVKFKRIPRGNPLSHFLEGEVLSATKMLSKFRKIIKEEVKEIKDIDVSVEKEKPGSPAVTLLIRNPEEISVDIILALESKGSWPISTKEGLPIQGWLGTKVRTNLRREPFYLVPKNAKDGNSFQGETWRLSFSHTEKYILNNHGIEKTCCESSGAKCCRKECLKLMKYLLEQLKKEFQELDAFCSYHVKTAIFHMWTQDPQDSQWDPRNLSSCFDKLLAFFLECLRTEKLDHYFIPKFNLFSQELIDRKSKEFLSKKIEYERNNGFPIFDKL
An asterisk follows results filed as active; ! = not active in a repeat. Shown is part of a subset that was picked to be rich in hits.

SMILES	mcGAS RapidFire
CC(C(=O)Nc1ccc(Cl)cn1)N(C)CC(=O)Nc1c(Cl)cccc1Cl (configuration not stated)	-7
COC(=O)c1ccc(CN2C(=O)C(C)(C)ON=C2c2ccc(C)cc2)o1	25
O=S(=O)(O)CC(S)CS (configuration not stated)	87*
Fc1ccccc1N1CCN(Cn2[nH]c(-c3ccccc3)nc2=S)CC1	5
COC(=O)c1c(N)sc2c1CCCC2	-2
O=C(O)c1cc(O)c2c(O)c3c(O[C@H]4O[C@H](CO)[C@@H](O)[C@H](O)[C@H]4O)cccc3c(-c3c4cc(C(=O)O)cc(O)c4c(O)c4c(O[C@H]5O[C@H](CO)[C@@H](O)[C@H](O)[C@H]5O)cccc34)c2c1	82*!
COc1ccc(Cn2cccc(C)c2=O)c(Cl)c1	-3
CCCCCCCC(=O)NN=Cc1c[nH]c2ccccc12	3
O=c1c2ccccc2nc2c3ccccc3c(NCc3ccccn3)nn12	3
C#CCN(CC=C)CCC(=O)N1CCCC(C)C1 (configuration not stated)	-12
CCC1(O)CC(OC2CC(N(C)C)C(OC3CC(O)C(OC4CCC(=O)C(C)O4)C(C)O3)C(C)O2)c2c(cc3c(c2O)C(=O)c2c(O)cccc2C3=O)C1C(=O)OC (configuration not stated)	97*
O=c1c2ccc(C(F)(F)F)cc2nc2n1CC/C2=C/c1csc(Br)c1	-32
N#CC(=Cc1ccc([N+](=O)[O-])o1)c1nc(C2CC2)cs1	-16
CCc1c(C)[nH]n(-c2nc3ccccc3[nH]2)c1=O	-2
COc1cc(C=C2SC(=S)NC2=O)cc(OC)c1OC	21
C#CCNC(=O)NCc1[nH]ncc1Br	-1
O=C(COc1ccc(Cl)c2ccccc12)Nc1ncccc1O	95*
Cc1c(Cc2ccc(Cl)cc2)c(=O)n2c([nH]c3ccccc32)c1C#N	-2
O=C1CN(c2ccc(C(=O)N3CCCN(c4ncccn4)CC3)cn2)CCN1	-7
CCC1=NN2C(=N)/C(=C/c3cccs3)C(=O)N=C2S1	97*
Cc1cc(C)cc(OCc2nc(CNC3CC3)cs2)c1	0
CC1Oc2ccc(-c3cccc(F)c3)cc2N(Cc2ccc3ccccc3n2)C1=O (configuration not stated)	-6
S=C(NCc1ccco1)NC1CCSc2ccccc21 (configuration not stated)	0
Cc1ccc2c(c1)c(CNC(=O)CCc1c(C)nn(C)c1C)nn2C	-23
O=C1NC2(CCOc3ccccc32)C(=O)N1Cc1coc(-c2cccs2)n1 (configuration not stated)	95*
SMILES	mcGAS RapidFire
CN(Cc1cnc2nc(N)nc(N)c2n1)c1ccc(C(=O)N[C@@H](CCC(=O)O)C(=O)O)cc1	24
Cc1nnc(NC(=O)c2cccc(C(=O)O)c2)s1	2
S=c1nc(-c2ccccc2)c(-c2ccccc2)n[nH]1	-13
COc1ccc(CNc2ccccc2-n2cccn2)cc1C	-1
CC(C)(C)c1ccc(C(=O)Nc2n[nH]c(C(F)(F)F)n2)cc1	-1
COc1cc([N+](=O)[O-])ccc1N=Cc1nc(-c2ccccc2F)oc1O	-11
CCOC(=O)c1cc(Cl)nc(Cl)c1C	-4
COc1ccc(CCNC(=O)c2cc3ccccc3oc2=O)cc1OC	-3
COCCCNc1nc2ccccn2c1C#N	-6
COC(=O)c1ccc(CNC(=O)C2CCC(=O)N(Cc3ccccc3OC)C2)cc1 (configuration not stated)	-7
CCN(Cc1ccncc1)C1CCCN(C(=O)c2ccn(C(C)(C)C)c2)C1 (configuration not stated)	-21
Nc1nc2ncc(CNc3ccc(C(=O)N[C@@H](CCC(=O)O)C(=O)O)cc3)nc2c(=O)[nH]1	82*!
NS(=O)(=O)c1ccc(CNCc2c(F)cccc2Cl)s1	-5
CC(C)C(C)NC(=O)c1ccc2c(c1)S(=O)(=O)Nc1ncnn1-2 (configuration not stated)	2
CCOC(=O)CCNC(=O)C1=COC2=NC(=O)NCCN12	-7
Cc1oc2ccccc2c1C#N	-7
CC(OC(=O)C1CSCCS1)C(N)=O (configuration not stated)	-22
Cc1[nH]n(-c2nc3ccccc3[nH]2)c(=O)c1C1OC(=O)c2ccccc21 (configuration not stated)	99*
COCCN1C(=O)C(=Cc2cccc(Cl)c2Cl)SC1=S	-9
Cc1nnc2sc(-c3ccccc3NC(=S)NC(=O)c3cc4ccccc4o3)nn12	71*
CCOC(=O)C1=C(CN2CCCc3cc(C(F)(F)F)ccc32)NC(=O)NC1	-5
Cc1cc(NN=Cc2ccccn2)nc2ccccc12	-3
Clc1ccc2c(Oc3ccc(Br)cc3)ccnc2c1	-20
Cc1nc2c(cc(O)c3ccsc32)s1	-5
COc1cc(CNC(=O)c2cc3cnn(C(C)C)c3nc2C)cc(OC)c1OC	9
SMILES	mcGAS RapidFire
O=C(Cn1cnc(-c2noc(-c3ccncc3)n2)c1)NCc1cccc(Cl)c1	-11
COc1ccc(C(=O)COC(=O)c2ccc3c(c2)-c2ccccc2C3=O)cc1Br	-6
Cc1cc(O)ccc1C(=O)O	-1
Cc1ccc2n1CCn1cc(-c3ccccc3)cc1-2	77*
O=C(CCc1ncc(-c2ccc(F)cc2)o1)N1CCN(c2ccccc2)CC1	-2
CNC(=S)N1CCn2cccc2C1c1ccc(C)cc1 (configuration not stated)	-7
